Measured values taken from PubChem BioAssay AID492956 (The Scripps Research Institute Molecular Screening Center, 2010).
The campaign covered roughly 340,000 compounds. About 3,300 (0.97%) were called active.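 Rule for the calls: active = inhibition above the mean over all tested compounds plus 3 SD (cut at about 30% in these data); inactive = the rest.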 The list comes from a sample in which actives are over-represented; it also holds similar structures and randomly drawn compounds.

Each molecule was assayed against Platelet-activating factor acetylhydrolase 2, cytoplasmic (Homo sapiens) (UniProt Q99487) (assay: PAFAH2 enzyme inhibitors, primary screen, biochemical, fluorescence polarization, human (AID 492956;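 note: inhibitors block probe labeling of enzyme so polarization drops; 0% = enzyme with DMSO and 100% = wells lacking PAFAH2 protein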)). Settings: recombinant PAFAH2, FP-rhodamine activity probe, at 3.39 µM, active compounds read high.

inhibition, active:
O=C(COC(=O)c1ccccc1Cl)NC1CCCCCCC1 68.9%
O=C(COC(=O)c1ccccc1C(=O)c1ccccc1)c1ccco1 43%
CCN(CC)c1ccc(C(=O)OCC(=O)c2ccco2)cc1 35.1%
COc1cc(NC(=O)COC(=O)c2ccc([N+](=O)[O-])s2)cc(OC)c1OC 36.9%
O=c1[nH]n(-c2ccc([N+](=O)[O-])cc2)c(=O)c2ccccc12 32.5%
O=C(COC(=O)c1ccc2c(c1)OCCO2)NCc1ccccc1 51.5%
CC(=O)Nc1ccc(NC(=O)COC(=O)c2ccccc2C(=O)c2ccccc2)cc1 32.1%
Cc1cnc(NC(=O)CSc2c(Cl)cccc2Cl)s1 38.4%
Cc1ccc(Cl)cc1NC(=O)COC(=O)C1CCCCC1 37.4%
CCCCN1Cc2c(nc3cc(-c4ccccc4)[nH]n3c2=O)C1=O 40.2%
COc1ccc(C(=O)OCC(=O)NCCCc2ccccc2)cc1OC 55.4%
c1ccc(CSc2nnc(-c3ccco3)c(-c3ccco3)n2)cc1 57%
O=C(Nc1cc(S(=O)(=O)Nc2ccc(Cl)cc2)ccc1O)c1ccc(F)cc1F 61.9%
COc1ccc(C2=NN(c3nc4ccccc4s3)C(=O)C2)cc1 48.2%
O=C(NC1=CC(=O)c2ccccc2C1=O)c1ccccc1 45.2%
COc1cc(/C=C/C(=O)OCC(=O)NCCCc2ccccc2)ccc1O 48.4%
CC(NC(=O)COC(=O)c1ccc2c(c1)OCO2)c1ccccc1 (centres undefined) 55%
Cc1cc(C(=O)COC(=O)C2CC2)c(C)n1-c1ccc(F)cc1 44.5%

inhibition, inactive:
COc1ccc(C2=NN(c3ccccc3)C(c3cccs3)C2)cc1 (centres undefined) 6.25%
O=C(OCCN1C(=O)c2ccccc2C1=O)[C@@H]1CC(O)CN1S(=O)(=O)c1ccccc1[N+](=O)[O-] (some centres undefined) 3.85%
O=S(=O)(NCc1ccccc1Br)c1ccccc1Br 3.56%
Cc1ccc(C(=O)NCC(=O)OCC(=O)NC2CCCCCCC2)cc1 -6.95%
COc1ccc(-n2c(C)nn(CC3CC3)c2=O)cc1 0.47%
Cc1cc(C(=O)CCC(=O)NNC(=O)c2ccccc2O)c(C)s1 7.6%
Cc1cc(C)c2oc(C(=O)Nc3ccc(S(=O)(=O)Nc4nccc(C)n4)cc3)cc(=O)c2c1 -3.63%
CC(NC(=O)COC(=O)c1ccc(Cl)cc1O)c1ccc(F)cc1 (centres undefined) 11%
Cc1ccc(Cc2nnc(SCC(=O)Nc3ccccc3C)[nH]c2=O)cc1 6.57%
COc1ccc(CCn2ccc(O)c(Cc3ccc(Cl)cc3Cl)c2=O)cc1OC -2.38%
CCOc1ccc(CCNC(=O)C2=C(C)C(=O)OC23CCC(C)CC3)cc1OCC (centres undefined) 5.73%
NS(=O)(=O)c1ccc(NS(=O)(=O)/C=C/c2ccccc2)cc1 4.92%
O=C(O)CSc1nccc2ccccc12 2.03%
COc1cc(C2C(C(=O)c3sc(C)nc3C)=C(O)C(=O)N2CCN(C)C)cc(OC)c1OC (centres undefined) 2.01%
NC(=O)CSc1nnc(NC(=O)c2ccc3ccccc3c2)s1 1.32%
O=C(CN(Cc1ccccc1)C(=O)c1ccc2c(c1)OCCO2)NCc1ccc2c(c1)OCO2 1.54%
CCOc1ccccc1NC(=O)CCc1nnc2ccc(NCc3ccco3)nn12 3.78%
CC(C)C1C2=C(CC(C)(C)CC2=O)ON1c1ccccc1 (centres undefined) -5.16%
CCC(C)[C@H](NC(=O)N1CCn2c1nc1ccccc12)C(=O)NCc1ccc(OC)cc1 (some centres undefined) 5.18%
CCOc1ccc(/C=C/C(=O)N(CC)CC(=O)NCc2cccs2)cc1OC 5.35%
O=C(COC(=O)CNC(=O)C1CCCCC1)Nc1cccc(F)c1 -0.43%
Cc1ccc(NC(=O)COC(=O)CNC(=O)c2ccc(Cl)cc2Cl)cc1S(=O)(=O)N1CCOCC1 -3.69%
O=C(CN1CCCCCC1)Nc1ccc(Br)cc1Br 2.02%
O=C(NCc1ccccc1Cl)C1CCCO1 (centres undefined) 6.52%
Cn1c(=O)c(C(=O)Nc2ncccn2)c(O)c2ccccc21 -2.23%
CCOc1ccccc1OCC(=O)Nc1ccccc1C(=O)NC1CC1 2.58%
CCOc1ncccc1C(=O)N(C)CC(=O)Nc1ccc(F)cc1 -4.72%
CCCCN1C(=O)CCC(C(=O)O)C1c1ccc(OC)cc1 (centres undefined) -2.61%
CCn1c(N)c(Br)c(=O)[nH]c1=O -4.56%
Cc1cnc(C(=O)OCC(=O)Nc2ccc(Cl)cc2Cl)cn1 -10.2%
CCN(CC)c1ccc(NC(=O)CCc2nnc3ccc(N4CCCCC4)nn23)c(C)c1 1.19%
O=C(COc1ccccc1O)NC1CCCC1 1.1%
N#Cc1nc(COc2ccc(Cl)cc2)oc1N1CCCC1 -5.85%
COc1cc(CCC(=O)OCC(=O)Nc2cccc(S(N)(=O)=O)c2)cc(OC)c1OC 8.16%
O=C1NC(c2ccc(-c3ccccc3[N+](=O)[O-])o2)C(C(=O)c2ccc(Cl)cc2)C(O)(C(F)(F)F)N1 (centres undefined) 1.45%
COc1cc(NC(=O)COC(=O)c2cc(S(=O)(=O)N3CCOCC3)ccc2F)cc(OC)c1 -0.21%
O=C(COC(=O)/C=C/c1cccc(Cl)c1)NCCc1ccccc1 20.5%
COc1ccc(S(=O)(=O)N2CCOCC2)cc1NC(=O)CSc1nnc(NC2CC2)s1 3.17%
Cc1ccc2c(c1)N(CC(=O)NCC1CCCO1)C(=O)CO2 (centres undefined) 3.2%
Cc1ccc(S(=O)(=O)N(C)C)cc1NC(=O)/C=C/c1cccs1 5.59%
CCCCN(C)c1ccc([N+](=O)[O-])cc1 -0.55%
CC(=O)c1c(C)[nH]c(C(=O)OCC(=O)Nc2c(C)cccc2C)c1C 4.64%
C=CCNC(=O)/C=C/c1ccc(C(C)C)cc1 10%
CC(NC(=O)COC(=O)c1cc(=O)[nH]c2ccccc12)c1ccccc1 (centres undefined) 1.93%
Cc1cn(C2CC(O)C(CO)O2)c(=O)n(CCCc2ccccc2)c1=O (centres undefined) -0.23%
CCOc1ccc(OCC)c(NC(=O)C(NS(=O)(=O)c2ccc3c(c2)oc(=O)n3C)C(C)C)c1 (centres undefined) -6.23%
Clc1ccc(-c2nc3ccccn3c2CN2CCSCC2)cc1 3.86%
Cn1c(NC(=O)c2ccco2)c(-c2ccccc2Cl)c(=O)c2ccccc21 -1.9%
CC1CCCCN1C(=O)Cn1c(=O)oc2cc(S(=O)(=O)N3CCCCC3)ccc21 (centres undefined) 0.32%
Cc1cccc(C2C3=C(CCCC3=O)N=C3c4ccccc4C(=O)C32)c1 (centres undefined) 9.45%
COc1cccc(C2=CC(=O)C[C@H](c3ccc(F)cc3)C2)c1OC -13.9%
Cc1ccc(-n2ncc3c(=O)n(-c4ccc(C)c(C)c4)c(-c4ccco4)nc32)cc1 -1.39%
Cc1cc(NC(=O)COc2ccc([N+](=O)[O-])cc2)no1 -0.25%
CC(=O)NS(=O)(=O)c1ccccc1 -3.11%
COc1ccc(N(C(=O)c2cccnc2)S(=O)(=O)c2ccc(OC)c(OC)c2)cc1 -3.27%
Oc1ccc2ccc3cccc[n+]3c2c1 9.81%
O=C(NCCC(=O)N1O[C@@H]2C=C[C@H]1C2)OCC1c2ccccc2-c2ccccc21 2.94%
Cc1cc(=O)oc2c3c(cc(OCC(=O)NCCC(=O)N[C@@H](C)C(=O)O)c12)OC(C)(C)CC3 6.3%
Cc1ccc2[nH]c(=O)c(CN3CCCCC3)c(-c3ccccc3)c2c1 6.01%
COc1ccc(S(=O)(=O)N2CCOCC2)cc1NC(=O)CSc1ncnc2ccccc12 0.39%
COC(=O)c1cc(NC(=O)Cc2ccccc2[N+](=O)[O-])ccc1Cl 0.54%
COc1cc(NC(=S)NCCSc2ccc(C)cc2)cc(OC)c1 5.74%
FC(F)(F)c1nc(-c2ccccc2)ncc1-c1nnnn1-c1ccccc1 10.3%
CC(=O)Nc1ccc(S(=O)(=O)NCC2CCC(C(=O)NCCc3ccccc3)CC2)cc1 (centres undefined) 6.72%
O=C(CN1C(=O)NC2(CCOc3ccccc32)C1=O)NCc1ccc(F)cc1 (centres undefined) -2.58%
NC(=O)COc1ccccc1C(=O)NC12CC3CC(CC(C3)C1)C2 6.96%
O=C(COC(=O)/C=C/c1nc2ccccc2s1)Nc1ccccc1Oc1ccccc1 -12.4%
CCC1(C)N(O)C(C)(C)C(c2ccc(OC)cc2)=[N+]1[O-] (centres undefined) 2.06%
O=C(NNc1nc(N2CCCC2)nc(N2CCCC2)n1)c1ccccc1 8.18%
CCc1cccc(C)c1NC(=O)COC(=O)CNC(=O)c1cccs1 5.02%
Cc1ccc(C)c(C(=O)COC(=O)Cn2[nH]c(=O)c3ccccc3c2=O)c1 -1.71%
CSc1ncc(C(=O)NCCCc2ccccc2)c(C)n1 -6.77%
Cc1cc(=O)oc2c3c(cc(OCC(=O)N[C@H](C(=O)O)c4ccccc4)c12)OC(C)(C)CC3 18.3%
Cc1ccc2c(c1)C1CN(C)CCC1N2S(=O)(=O)c1cccc(F)c1 (centres undefined) 4.06%
COc1ccc(S(=O)(=O)N2CCOCC2)cc1NC(=O)c1ccc(OCC(C)C)c(OC)c1 4.28%
Cn1c(=O)c2c(ncn2CC(=O)N/N=C/c2cn[nH]c2-c2ccc(F)cc2)n(C)c1=O 3.66%
